Activity calls are given as the source filed them.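 The calls were made as follows: active = viability loss from added drug above about 55%, and viability with drug at most 40%, in both replicates (limit read from the data, passing the limit was not always enough); inconclusive = both conditions met in only one replicate; inactive = neither replicate meets both conditions.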

Our source for the differential viability (reversal) and viability values is PubChem BioAssay.

The first experiment in a line: reversal of MRP1-mediated doxorubicin resistance, pilot screen, H69AR cells, doxorubicin co-treatment (AID 601). The conditions noted are these: H69AR cells + 2 uM doxorubicin, CellTiter-Glo, 72 h; at 10 µM; stronger effect = higher value.
As for `Cc1ccc(C)c(N2CCN(CCCNC(=O)Cn3cc4c(n3)CCC(C)C4)CC2)c1` (configuration not stated), the differential viability (reversal) is -20.3% (inactive). On to `CCOC(=O)c1ccc(N=c2sc(C(=O)OC)cc(=O)n2Cc2ccco2)cc1`, for which the differential viability (reversal) was 0.27% (inactive). Still for that read-out and setting: the figure for `Cc1ccccc1-c1nc(CN2CCC(C(=O)NC3CCN(Cc4ccccc4)CC3)CC2)c(C)o1` is 7.26% (inactive); for `CC(=O)n1cc(-c2ccncc2)c2ccccc21` it is 6.14% (inactive).

For `C/C=C/CSc1nc2c(c(=O)[nH]c(=O)n2C)n1Cc1ccc(C)cc1`, the differential viability (reversal) was -22.7% (inactive).

`O=C(NCCN1C(=O)C2C3C=CC(C3)C2C1=O)Nc1ccccn1` (configuration not stated): the differential viability (reversal) is 12.5% (inactive). `CC1CCCCN1S(=O)(=O)c1ccc(NC(=O)c2cccs2)cc1` (configuration not stated): the differential viability (reversal) is 1.84% (inactive).

On to `CCOc1ccc(N(CC(=O)Nc2cccc(OC)c2)S(=O)(=O)c2c(C)noc2C)cc1`, for which the differential viability (reversal) is -16.7% (inactive).

For the molecule `CCOC(=O)N1CCN(C(=O)CN(C2CCCCC2)S(=O)(=O)c2ccc(F)cc2)CC1`, the differential viability (reversal) is 5.98% (inactive).

As for `COc1cccc(-c2nc(CS(=O)(=O)CC(=O)Nc3cc(C)ccc3C)c(C)o2)c1`, the differential viability (reversal) is 15.3% (inactive).

On to `Cc1cc(=O)oc2c1ccc1oc(/C(=N/O)c3ccccc3)c(C)c12`, for which the differential viability (reversal) was -17.2% (inactive). Consider `Cc1cc(/C=N/n2cnnc2)c(C)n1-c1cccc(Cl)c1`, for which the differential viability (reversal) is 20.5% (inactive).

Take `Cc1cc(C)c2c(=O)n(CC(=O)NCCCN3CCOCC3)sc2n1`: the differential viability (reversal) was 4.36% (inactive).

The same experiment, now with this note: H69AR cells + 2 uM doxorubicin, CellTiter-Glo, 72 h; measured here: viability with 2 uM doxorubicin; at 10 µM; stronger effect = lower value.
What is called viability is a read-out of living cells in per cent, often relative to untreated cells. On to `CN(C)c1ccc(NC(=O)Cn2cc3c(n2)CCCC3)cc1`, for which the viability came to 84.1%. For `CCOC(=O)c1cc(NC(=O)SCC(=O)O)c(C)nc1C`, the viability came out at 85.4%. Consider `Cc1nc2ccccc2c2oc(C(=O)NCC3COc4ccccc4O3)cc12` (configuration not stated), for which the viability was 88.3%.

`O=C(CS(=O)(=O)c1cn(Cc2ccc(F)cc2)c2ccccc12)N1CCCCC1`: the viability is 88%. The same measure, in the same setting: the figure for `Cc1ccc(C2c3c(oc4ccccc4c3=O)C(=O)N2c2nnc(C(C)C)s2)o1` (configuration not stated) is 14.7%; for `Cc1cc(C)c2c(=O)n(CC(=O)NCCCN3CCN(c4ccccc4F)CC3)sc2n1` it is 1.19%; for `COc1ccccc1S(=O)(=O)Cc1ccc(C(=O)NCCN2CCCCCC2)o1` it is 90%. Same read-out and setting: with `COc1ccc(C2C(C(=O)Nc3cccnc3)=C(C)Nc3nc(-c4cccs4)nn32)cc1OC` (configuration not stated) the figure was 75.7%; with `Cc1cc(=O)oc2cc(OCC#N)ccc12`, 93.3%. Regarding `CC1=C(C(N)=O)C(c2ccccn2)n2nc(SCc3ccccc3)nc2N1` (configuration not stated), the viability was determined as 95.9%. The same measure, in the same setting: with `OC1(c2cccc(C(F)(F)F)c2)CCN(c2ccc(-c3ccccc3)nn2)CC1` the figure was 61.9%. The same measure, in the same setting: with `CCOC(=O)CSC1=C(C#N)C(c2ccc(C)o2)CC(=O)N1` (configuration not stated) the figure was 47.9%; with `O=C(Nc1nc2c(s1)CCCC2)C1COc2ccccc2O1` (configuration not stated), 99%; with `Cc1ccccc1Cn1nc(C)c(NC(=O)c2noc3c2CCc2ccccc2-3)c1C`, 84.4%. Consider `O=C(C1CC1)N1CCc2cc(Br)cc(S(=O)(=O)N3CCOCC3)c21`, for which the viability turned out to be 80.1%. As to `C/C=C/COC(=O)c1[nH]c2c(c1C)C(=O)CC(c1ccco1)C2` (configuration not stated), the viability was found to be 40.2%.

For `Cc1ccc2nc(NC(=O)Cn3cc4c(n3)CCCCC4)sc2c1`, the viability amounted to 96.6%. Regarding `Cn1c(=O)oc2cc(S(=O)(=O)N3CCN(c4ccccn4)CC3)ccc21`, the viability came to 73.5%.

In the case of `Cc1cccc(N(CC(=O)N2CCCC2)S(=O)(=O)c2ccccc2)c1C`, the viability turned out to be 88.8%. The same measure, in the same setting: with `CC(Sc1n[nH]c(=O)[nH]c1=O)C(=O)OCc1ccccc1` (configuration not stated) the figure was 88.3%; with `O=C(Nc1ccncc1)c1cc2ccccc2o1`, 91.1%. For `CCOc1ccccc1NC(=O)C1CCCN(S(=O)(=O)c2cccc3cccnc23)C1` (configuration not stated), the viability amounted to 89.8%. In the case of `O=C(Nc1nc(-c2ccncc2)cs1)C1COc2ccccc2O1` (configuration not stated), the viability was found to be 60.6%. Regarding `CC(C)C(CO)NC(=O)CC(=O)NC(CO)C(C)C` (configuration not stated), the viability came out at 81.4%. Turning to `C(=N\n1cnnc1)/c1cccc(OCCOc2ccccc2)c1`, the viability turned out to be 90.5%. The same measure, in the same setting: the figure for `C/C=C/COC(=O)c1[nH]c2c(c1C)C(=O)CC(c1ccc(N(C)C)cc1)C2` (configuration not stated) is 72.1%. Same read-out and setting: the figure for `Cc1ccc(C)c(N2CCN(CCCNC(=O)Cn3cc4c(n3)CCC(C)C4)CC2)c1` (configuration not stated) is 46.9%; for `CCOC(=O)c1ccc(N=c2sc(C(=O)OC)cc(=O)n2Cc2ccco2)cc1` it is 1.24%. `Cc1ccccc1-c1nc(CN2CCC(C(=O)NC3CCN(Cc4ccccc4)CC3)CC2)c(C)o1`: the viability came out at 79%. Regarding `CC(=O)n1cc(-c2ccncc2)c2ccccc21`, the viability was determined as 79.2%.

`C/C=C/CSc1nc2c(c(=O)[nH]c(=O)n2C)n1Cc1ccc(C)cc1`: the viability stood at 58.2%. Still for that read-out and setting: the figure for `O=C(NCCN1C(=O)C2C3C=CC(C3)C2C1=O)Nc1ccccn1` (configuration not stated) is 83.3%; for `CC1CCCCN1S(=O)(=O)c1ccc(NC(=O)c2cccs2)cc1` (configuration not stated) it is 83.6%. The same measure, in the same setting: with `CCOc1ccc(N(CC(=O)Nc2cccc(OC)c2)S(=O)(=O)c2c(C)noc2C)cc1` the figure was 76.3%; with `CCOC(=O)N1CCN(C(=O)CN(C2CCCCC2)S(=O)(=O)c2ccc(F)cc2)CC1`, 91.7%.

On to `COc1cccc(-c2nc(CS(=O)(=O)CC(=O)Nc3cc(C)ccc3C)c(C)o2)c1`, for which the viability turned out to be 50.8%. As to `Cc1cc(=O)oc2c1ccc1oc(/C(=N/O)c3ccccc3)c(C)c12`, the viability was determined as 91.7%. Still for that read-out and setting: the figure for `Cc1cc(/C=N/n2cnnc2)c(C)n1-c1cccc(Cl)c1` is 65.9%. For the molecule `Cc1cc(C)c2c(=O)n(CC(=O)NCCCN3CCOCC3)sc2n1`, the viability was 35.5%.
